Measurements as given in PubChem BioAssay (NCI).
The panel holds about 83,000 compounds, 20% with a hit somewhere; the sample as a whole holds those more often.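 Treatment: one concentration, 48 hours, 96-well format. Scoring: percent growth, with anything below 10 considered active.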 Calls of active or inactive are those of the source.

system: MDA-MB-468 breast; experiment: NCI-60 one-dose screen, 48 h (100 = growth as untreated, 0 = no growth, -100 = all killed); conditions: 10 µM unless noted

| SMILES | growth |
| --- | --- |
| Cc1ncc(-c2ccoc2)c(NC2CCCCCC2)n1 | 105% (inactive) |
| O=C(O)COc1ccc(OCC(=O)O)cc1 | 2.23% (active) |
| Clc1cccc(C2Cc3cnccc3-c3[nH]c4ccncc4c32)c1 (stereo unspecified) | 5.96% (active) |
| CCN(CC)CCOc1ccc(Cl)c(C)c1 | 103% (inactive) |
| Oc1cc(Nc2ccnc3cc(Cl)ccc23)c2ncccc2c1 | 47.4% (inactive) |
| O=C(Cc1ccccc1)Nc1nc(O)c(/C=C2\C(=O)C=Cc3ccccc32)s1 | 95.9% (inactive) |
| Cc1cc2nc3cc(C)c(N)cc3[n+](-c3ccccc3)c2cc1N | 2.5% (active) |
| O=C1Nc2ccc(Cl)cc2/C1=C\c1c(-c2ccc(F)cc2)nc2ccccn12 | -13.6% (active) |
| CCN1C(=O)N(CC)C2C1NN=c1s/c(=C\c3cnc(C)n3C)c(=O)n12 (stereo unspecified) | -12.2% (active) |
| COc1cc(OC)cc(-c2ccc(-c3ccc(C(=N)N)cc3)s2)c1 | -81.3% (active) |
| c1ccc(-c2cn3nc(-c4c[nH]c5ccccc45)sc3n2)cc1 | 77.9% (inactive) |
| N#Cc1cc(-c2ccnc(Nc3ccc(NC(=O)CCl)cc3)n2)ccc1N1CCCC1 | -45.9% (active) |
| COc1ccc2c(c1)nc(N)c1c3cc(C)c(C)cc3cn21 | 48.3% (inactive) |
| O=c1[nH]c2cc(O)ccc2n2cc3c(F)cccc3c12 | 28.7% (inactive) |
| C=C1C(=O)O[C@H]2[C@H]1CC/C(COC(=O)NCCc1c[nH]c3ccc(OC)cc13)=C\CC[C@@]1(C)O[C@@H]21 | -44.9% (active) |
| O=[N+]([O-])c1cc(S(=O)(=O)Nc2ccccc2)ccc1Cl | -33.4% (active) |
